Values joined by “and” are separate entries in the source; they are usually repeats but may differ in a detail not shown here. Equal entries are not always repeated. Results filed as inconclusive are left out. A call without a number means that no potency is given here. Values without a mark were called inactive. Active and inactive are the calls of the source. Calls come from the whole dose curve; as a rule, active = well fitted curve in the direction sought with a large enough effect; inconclusive = small, poorly fitted or top-dose-only effect, or another doubt; inactive = no such curve, though single readings can be large; an effect the other way counts as inactive or inconclusive. Where a SMILES comes first, the peptide text is derived from it. [ ]: non-standard residue; d: D form. pGlu = O=C1CC[C@@H](C(=O)O)N1
Experiments:
[1] = molecular target: Cytochrome P450 3A7 (Homo sapiens) (UniProt P24462); experiment: Cytochrome P450 family 3 subfamily A member 7 (CYP3A7) small molecule antagonists: luciferase biochemical qHTS assay (AID 1963596); note: nearly all actives have a fitted effect of over 40% in size
How it was run: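 Compounds were screened in qHTS format for interference with CYP3A7 turnover of a proluciferin substrate. Reactions ran 1 h at room temperature after NADPH regeneration solution was added, then luciferin product was detected by luminescence.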

[2] = Viability qHTS for spleen associated tyrosine kinase inhibitor (SYKi) naive MV4-11 cells (AID 1963823); note: nearly all actives have a fitted effect of over 40% in size; note: potency is the fitted concentration of half-maximal effect
How it was run: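 CellTiter-Glo luminescence, 10 min room-temperature incubation, gave viability. Cells: naive MV4-11 (500/well), treated 72 hr at 37 C, 5% CO2.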

[3] = Viability qHTS for spleen associated tyrosine kinase inhibitor (SYKi) drug resistant MV4-11 cells (AID 1963824); note: nearly all actives have a fitted effect of over 35% in size; note: potency is the fitted concentration of half-maximal effect
How it was run: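 SYK inhibitor-resistant MV4-11 AML cells, 500 per well, added to predispensed compounds and incubated 72 hr at 37 C, 5% CO2. Viability measured by CellTiter-Glo luminescence after 10 min at room temperature.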

[4] = Cellular viability qHTS for adrenocortical cancer (ACC) cell line SW-13 (AID 1963989); conditions: SW-13 ACC cells viability, CellTiter-Glo, 48 h; activity (max response): stronger effect = lower value;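 note: cells grown in serum-free medium with ITS supplement; nearly all actives have a fitted effect of over 65% in size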
How it was run: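 Luminescent ATP read-out (CellTiter-Glo, 20 min at room temperature) measured metabolically competent SW-13 cells after 48 h compound treatment. Final concentrations spanned up to 46 uM; bortezomib served as positive control.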

Sequence of Cytochrome P450 3A7 (Homo sapiens) (P24462 whole entry, looked up): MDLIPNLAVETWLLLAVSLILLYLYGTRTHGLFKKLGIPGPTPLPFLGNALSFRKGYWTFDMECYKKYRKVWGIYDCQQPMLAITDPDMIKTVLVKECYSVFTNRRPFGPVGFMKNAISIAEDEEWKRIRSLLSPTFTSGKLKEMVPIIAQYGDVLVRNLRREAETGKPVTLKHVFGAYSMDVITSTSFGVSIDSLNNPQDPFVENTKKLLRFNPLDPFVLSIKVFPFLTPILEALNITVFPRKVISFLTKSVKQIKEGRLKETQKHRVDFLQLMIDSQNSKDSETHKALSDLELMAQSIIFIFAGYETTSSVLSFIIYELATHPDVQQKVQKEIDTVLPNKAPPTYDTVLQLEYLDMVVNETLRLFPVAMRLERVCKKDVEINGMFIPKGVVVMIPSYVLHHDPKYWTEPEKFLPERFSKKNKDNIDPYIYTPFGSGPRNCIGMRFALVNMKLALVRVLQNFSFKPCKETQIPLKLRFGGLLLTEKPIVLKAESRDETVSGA

| Compound | Potency [1] | Potency [2] | Potency [3] | activity (max response) [4] |
| --- | --- | --- | --- | --- |
| C#CC(C)(CC)OC(=O)c1ccccc1C(=O)O (stereo unspecified) | inactive | inactive | inactive | 8.16% |
| CCCCCCCCCCCCOS(=O)(=O)O | inactive | inactive | inactive | 4.63% |
| CCNC(=O)[C@@H]1CCCN1C(=O)[C@H](CCCN=C(N)N)NC(=O)[C@H](CC(C)C)NC(=O)CNC(=O)[C@H](Cc1ccc(O)cc1)NC(=O)[C@H](CO)NC(=O)[C@H](Cc1c[nH]c2ccccc12)NC(=O)[C@H](Cc1cnc[nH]1)NC(=O)[C@@H]1CCC(=O)N1 ([pGlu]HWSYGLRP-NHEt) | inactive | 13.3 µM (active) | inactive | 7.58% |
| Nc1nnnn1-c1ccccc1 | inactive | inactive | inactive | 1.62% |
| O=c1cc[nH]c(=O)[nH]1 | inactive | inactive | inactive | 7.94% |
| FC(F)(F)C(Cl)Br (stereo unspecified) | inactive | inactive | inactive | -8.02% |
| CCCc1ncc(C(=O)O)s1 | inactive | inactive | inactive | 8.93% |
| C/C(=N\O)[C@@H](C)NCC(C)(C)CN[C@H](C)/C(C)=N/O | inactive | inactive | inactive | 8.19% |
| Cc1[nH]c(/C=C2\C(=O)Nc3ccc(F)cc32)c(C)c1C(=O)NC[C@H](O)CN1CCOCC1 | inactive | 13 nM (active) and 26.3 nM (active) | 23.1 nM (active) and 46.8 nM (active) | -9.94% |
| C[C@@H](O)[C@H]1C(=O)N2C(C(=O)O)=C(S[C@@H]3CN[C@H](C(=O)N(C)C)C3)[C@H](C)[C@H]12 | inactive | inactive | inactive | 7.3% and 9.96% |
| CCOC(=O)OC(C)OC1=C(C(=O)Nc2ccccn2)N(C)S(=O)(=O)c2ccccc21 (stereo unspecified) | inactive | inactive | inactive | 1.88% |
| O=C(O)[C@H](O)[C@@H](O)[C@H](O[C@@H]1O[C@H](CO)[C@H](O)[C@H](O)[C@H]1O)[C@H](O)CO | inactive | inactive | inactive | 9.39% |
| Cc1cccc(C)c1NC(=O)c1ccccc1C(=O)O | inactive | inactive | inactive | 8.06% |
| CCO[C@H](Cc1ccc(OCCc2ccc(OS(C)(=O)=O)cc2)cc1)C(=O)O | inactive | inactive | inactive | 6.74% |
| NC(CS)C(=O)O (stereo unspecified) | inactive | inactive | inactive | 12.6% |
| CC(=O)NCc1c(I)c(NC(C)=O)c(I)c(C(=O)O)c1I | inactive | inactive | inactive | 13.2% |
| C[C@H](Nc1ncnc2nc[nH]c12)c1cc2cccc(Cl)c2c(=O)n1-c1ccccc1 | inactive | 11.8 µM (active) | 5.8 µM (active) and 6.61 µM (active) | -1.12% |
| CCC(=O)Nc1cccc(Oc2nc(Nc3ccc(N4CCN(C)CC4)cc3OC)ncc2Cl)c1 | inactive | 1.64 µM (active) and 2.35 µM (active) | 2.91 µM (active) and 2.35 µM (active) | -16.6% |
| O=C(CN1CCNCC1)NC1CCCCC1 | inactive | inactive | inactive | -8.69% |
| NCCc1ccn[nH]1 | inactive | inactive | inactive | 3.59% |
| O=P(O)(O)OCC(O)CO (stereo unspecified) | inactive | inactive | inactive | 10.4% |
| CC(N=C(NC#N)Nc1ccncc1)C(C)(C)C (stereo unspecified) | inactive | inactive | inactive | 1.19% |
| CN1Cc2cc(C(=O)N3CCC(C4CCNCC4)CC3)ccc2N[C@@H](CC(=O)O)C1=O | inactive | inactive | inactive | 10.2% |
| O=c1[nH]c([C@@H]2CCCN2)nc2c1oc1ccc(Cl)cc12 | inactive | 8.2 µM (active) and 16.6 µM (active) | 16.4 µM (active) | -13.8% |

— PubChem BioAssay (NCATS)
